For 40 molecules, growth results are on record in PubChem BioAssay (NCI).

This is part of a sample that, as a whole, favours compounds with a hit. Of some 83,000 tested, about 20% had one in any assay.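 Single-concentration screen, 48 h exposure, 96-well plates. Endpoint: percent growth. Below 10 = active.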 Active and inactive are the calls of the source.

This assay deals with TK-10 renal. In words: NCI-60 one-dose screen, 48 h (100 = growth as untreated, 0 = no growth, -100 = all killed). Particulars: 10 µM unless noted. Here is the method: Growth inhibition of the TK-10 human tumor cell line is measured as a screen for anti-cancer activity. Cells are grown in 96 well plates and exposed to the test compound for 48 hours. Compounds are tested at a single concentration, which is 10^-5 M for most compounds. The reported endpoint is percent growth (GI% or GIPRCNT), where numbers from 0 - 100% represent growth inhibition, and numbers from -100% - 0 represent cell death. For example, a value of 40 represents 60% growth inhibition. A value of 0 means no net growth occurred over the course of the experiment. A value of -40 indicates 40% of cells at the beginning of the experiment died by the end of the experiment. A value of -100 means all cells are dead at the end of the experiment.
NCI-60 Human Tumor Cell Lines Screen was performed using the standard one-dose NCI protocol, which is described in more detail at https://dtp.cancer.gov/discovery_development/nci-60/default.htm.
Compounds with GIPRCNT values below 10 were considered active. Activity score was based on GIPRCNT using the following formula: […]
Score is 0 for GIPRCNT values of 100 or above, 50 for GIPRCNT values of 0, and 100 for GIPRCNT values of -100.
For `Cc1ccc(/C=C/CC(=O)Nc2ccc(C(=O)Nc3ccc(F)cc3N)cc2)cn1`, the growth is 34.9% (inactive).
`O=C1CSC(=O)N1Cc1cc2ccccc2nc1Cl`: the growth was 98.5% (inactive).
Take `COc1ccc(-c2cc(-c3cccc4ccccc34)n3c(n2)nc2ccccc23)cc1`: the growth was 43% (inactive).
Consider `COc1ccc(OC)c(NC2=C(Cl)C(=O)C(C)=C(C)C2=O)c1`, for which the growth was 172% (inactive).
Take `Clc1ccc(-c2csc(Nc3cccc(Nc4csc(-c5ccc(Cl)cc5)n4)c3)n2)cc1`: the growth was 98.2% (inactive).
As for `COc1ccc(-c2nnc(/N=C3/C(=O)Nc4ccc(Br)cc43)o2)cc1`, the growth is 143% (inactive).
Next, `CC[C@H](C)[C@H]1NC(=O)[C@@H]([C@H](O)C(C)C)NC(=O)[C@@H](C)N(C)C(=O)[C@H](C)N(C)C(=O)[C@H](CC(C)C)NC(=O)[C@H](CC(C)C)N(C)C(=O)[C@H](C)N(C)C1=O`: 1.97% (active); `O=C(CN1C(=O)S/C(=C\c2ccccc2)C1=O)Nc1ccc(C(=O)/C=C/c2cc3ccccc3nc2Cl)cc1`: 84.9% (inactive); `O=C(NCCCNc1cc(-c2cn(-c3ccccc3)nc2-c2cccc(O)c2)ccn1)Nc1ccc(F)cc1`: 65% (inactive).
On to `COc1ccccc1/C=C/C(=O)c1nnn(-c2ccc(C(=O)O)cc2)c1C`, for which the growth was 117% (inactive).
On to `Oc1ccc(CSc2nnc(-c3ccc(Br)cc3)o2)c2cccnc12`, for which the growth was 60% (inactive).
With `O=C(/C=C1\C=CN(CCCCF)c2ccccc21)n1ccc2ccccc21`, the growth was 117% (inactive).
Then `CN1CCN(c2nc(-c3cnc4ccccc4n3)cc3ccccc23)CC1`, with 99.9% (inactive); and `O=C(NNc1nc2cc(F)c(F)cc2n2cccc12)c1ccncn1`, with 27.1% (inactive); and `CC(C)SC1=NC(=C(C(=N1)NC2=ClC=CC=C2)C#N)C3=CC=CC=C3`, with 112% (inactive).
For `Cc1ccc(Cc2cnc(NC(=O)/C(C#N)=C/c3ccc(-c4ccc(Cl)cc4)o3)s2)cc1`, the growth was 120% (inactive).
Consider `COc1ccc(-c2cc(-c3ccc(Cl)cc3)nc3nc(N)nn23)cc1`, for which the growth is 93.2% (inactive).
Next, `Oc1ccc(CSc2nnc(-c3ccc(Cl)cc3)o2)c2cccnc12`: 39.1% (inactive).
As for `COc1cc2c3c(n(CCCN4CCCC4)c(=O)c2cc1OC)-c1cc2c(cc1C3=O)OCO2`, the growth is -86% (active).
Regarding `NS(=O)(=O)Oc1ccc2nc(Nc3ccc(F)c(F)c3)ccc2c1`, the growth is 118% (inactive).
On to `Nc1n[nH]c2cccc(C#Cc3cccc(NC(=O)c4cccc(OC(F)(F)F)c4)c3)c12`, for which the growth is 97.1% (inactive).
As to `O=C1C[C@@H](c2ccccc2)Oc2c(Cc3ccccc3O)c(O)c(Cc3cc(Cc4cc(Cc5ccccc5O)ccc4O)ccc3O)c(O)c21`, the growth was 147% (inactive).
Then `COc1ccc2c(C3=C(c4c[nH]c5ccccc45)C(=O)N(O)C3=O)coc2c1`, with 144% (inactive); and `COc1cc(O)c2c(c1)[C@H]1O[C@@H]1C[C@H](O)[C@H](O)C(=O)/C=C\C[C@H](C)OC2=O`, with 48.6% (inactive).
As to `CCNC(=NCCCN(C)C)N/C(N)=N/c1nc2ccccc2s1`, the growth is 100% (inactive).
As for `O=c1cc(-c2ccccc2)nc2sc(-c3c[nH]c4ccc(F)cc34)nn12`, the growth is 50.9% (inactive).
Then `O=c1oc2ccc(-c3ccc(F)cc3F)cc2c(=O)n1-c1cccc(C(F)(F)F)c1`, with 15.4% (inactive); and `O=C1Nc2cc(OC(F)(F)F)ccc2Oc2ccc(-c3ccnc(N4CC[C@H](O)C4)c3)cc21`, with 75.6% (inactive); and `CCc1ccc(NC(=O)N[C@@H](Cc2cccc(C)c2)C(=O)N[C@@H]2C(=O)N3CCC[C@H]3C(=O)N3CCCC[C@H]3C(=O)N[C@@H](CO)C(=O)N3C[C@H](C)C[C@H]3C(=O)O[C@H]2C)c(F)c1`, with 52.9% (inactive).
Next, `O=C(Nc1cccc(Cl)c1)Nc1nc2ccc(-c3cccc4ccccc34)cc2s1`: 74.7% (inactive).
With `N#C/C(=C\c1ccc(-c2ccc(F)cc2)o1)C(=O)Nc1ncc(Cc2ccc(Cl)cc2Cl)s1`, the growth is -4.43% (active).
As for `CC(C)(C)n1nnnc1C(Nc1nccs1)c1cc2cccc3ccc4cccc1c4c32` (stereo not given), the growth is 99% (inactive).
As to `COc1cnc2c(c1)C(=O)c1c-2n(CCCn2ccnc2)c(=O)c2cc(OC)c(OC)cc12`, the growth was -91.4% (active).
Next, `CC1OC(O[C@@H]2[C@H](O)C(CO)OC(O[C@H]3COC(O[C@H]4CC[C@]5(C)[C@H]6CC[C@]78OC[C@@]9(CC[C@](C)(C=O)C[C@H]97)C(=O)C[C@@]8(C)[C@]6(C)CC[C@H]5C4(C)C)[C@@H](O)[C@@H]3O)[C@H]2OC2OC[C@@H](O)[C@@H](O)[C@@H]2O)[C@@H](O)[C@@H](O)[C@H]1O` (stereo not given in full): 102% (inactive); `COc1ccc(-c2nc(SCCC(C)C)nc(N/N=C\c3ccc(O)cc3)c2C#N)cc1`: 157% (inactive); `O=C1c2cc(Br)ccc2-n2c1nc1cc(Br)ccc1c2=O`: 149% (inactive).
Turning to `Brc1cccc(/C=N/Nc2nc(N/N=C/c3cccc(Br)c3)nc(N3CCOCC3)n2)c1`, the growth was 66.8% (inactive).
With `C/C=C/C=C1\C[C@H]2CO[C@H](O2)C1=O`, the growth was 108% (inactive).
For the molecule `CSc1nccc(-c2c(-c3ccc(F)c(OCc4ccc(F)cc4)c3)nc3sccn23)n1`, the growth is 70% (inactive).
Then `CCOC(=O)/C=c1\sc2n(c1=O)C1C(NN=2)N(CC)C(=O)N1CC` (stereo not given), with 81.3% (inactive).
